Bioassay records as filed in PubChem.
Compounds with a hit are over-represented: about 2.4% of the library has one in this group of screens.
POLK inh = blocks human DNA polymerase kappa activity; Q9UBT6; purified Pol kappa, fluorescent DNA synthesis assay, 10 min; Potency, µM (titrated, usually from 107 µM), without a hit: top-dose activity, negative = inhibition, hits mostly inhibitors; 400,000 compounds, 0.53% hits; AID 588579; further: on the % scale 0 is the no-effect control and ±100 the full control effect
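Kinetic fluorescence readout at 0 and 10 min followed reaction start with substrate at 50 nM final. Beforehand, enzyme (10 nM Pol kappa) stood 15 min with compound at room temperature; buffer-only wells were negative controls.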
Pol eta inh = blocks human DNA polymerase eta activity | 390,000 compounds, 1.2% hits | recombinant Pol eta, fluorescent DNA replication assay | AID 588591 | Potency, µM (top dose mostly 114 µM), for inactives: at the highest dose activity change, negative = inhibition, hits mostly inhibitors | Q9Y253; further: on the % scale 0 is the no-effect control and ±100 the full control effect
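Fluorescent replication assay: 50 nM final substrate added after a 15 min room-temperature compound preincubation with 10 nM enzyme. Signal taken at 0 min and again at 10 min.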
FEN1 inhibitor = human FEN1 inhibition; P39748; AID 588795; Potency, µM (highest dose often 114 µM), for the others: at the highest dose activity change, negative = inhibition, most hits filed as inhibitors; Recombinant FEN1 flap cleavage, fluorescence, 15 min; 390,000 compounds, 0.35% hits; further: on the % scale 0 is the no-effect control and ±100 the full control effect; nearly all actives have a fitted effect of over 65% in size
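Enzyme 10 nM, 15 min RT preincubation with compound; start with substrate 50 nM final; reads at 0 and 15 min; qHTS titration, four-parameter Hill fit.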
WRN helicase inh-1 = blocks human WRN helicase; Q14191; WRN helicase unwinding, fluorescent forked duplex, kinetic; Potency, µM (titrated, usually from 114 µM), inactives show at the top dose activity change, negative = inhibition, hits mostly inhibitors; 360,000 compounds, 0.46% hits; AID 651768; further: on the % scale 0 is the no-effect control and ±100 the full control effect; nearly all actives have a fitted effect of over 55% in size
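WRN at 20 nM final was preincubated with compound for 15 min at room temperature; reaction started with 100 nM forked duplex oligonucleotide carrying fluorophore and quencher plus 2 mM ATP (final). Unwinding followed kinetically by red fluorescence (ex 525/em 598 nm).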
Pol beta inh = inhibitors of human DNA polymerase beta | P06746 | Pol beta primer extension/strand displacement, fluorescence kinetic | Potency, µM (top dose mostly 114 µM), without a hit: top-dose activity change, negative = inhibition, actives largely listed as inhibitors | 340,000 compounds, 1.3% hits; further: on the % scale 0 is the no-effect control and ±100 the full control effect
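Homogeneous kinetic assay of primer extension and strand displacement by 10 nM Pol beta, preincubated 15 min at room temperature with compound before 50 nM substrate (final) was added. Read at 0 and 10 min; four-parameter Hill fit.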
Pol iota inh = DNA polymerase iota (human) inhibition; Q9UNA4; Pol iota fluorescent replication assay, 10 min; Potency, µM (highest dose often 115 µM), without a hit: at the top dose activity, negative = inhibition, actives largely listed as inhibitors; 390,000 compounds, 1% hits
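Fluorescent replication assay read twice, at 0 min and 10 min after adding 50 nM (final) substrate. Enzyme (10 nM) and compounds were first incubated 15 min at room temperature; enzyme-free buffer wells were negative controls.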
WRN helicase inh-2 = confirmation of human WRN helicase inhibitors. 610 compounds, 63% hits. shares compounds with WRN helicase inh-1. Potency, µM (titrated, usually from 57.1 µM), for inactives: at the top dose activity, negative = inhibition, hits mostly inhibitors. WRN helicase DNA unwinding, fluorescence kinetic; further: nearly all actives have a fitted effect of over 65% in size
TO DNA binding = counter-screen for WRN helicase inhibitors: DNA binding; shares compounds with WRN helicase inh-1; thiazole orange DNA binding displacement, fluorescence; Potency, µM (highest dose often 57.1 µM), for inactives: at the highest dose activity change, negative = inhibition, hits mostly inhibitors; 610 compounds, 10% hits; AID 720499;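 further: drop in dye fluorescence marks compound binding to DNA; on the % scale 0 is the no-effect control and ±100 the full control effect; nearly all actives have a fitted effect of over 60% in size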
BLM helicase inh = blocks human BLM helicase in WRN counterscreen; shares compounds with WRN helicase inh-1; Recombinant BLM helicase DNA unwinding, red fluorescence; Potency, µM (top dose mostly 57.1 µM), for the others: at the highest dose activity change, negative = inhibition, usual class: inhibitors; 610 compounds, 60% hits; AID 720503; further: nearly all actives have a fitted effect of over 60% in size
Starred values were filed as active, the others as inactive; ? = inconclusive; . = no result given; [ ] = remark or other dose. The call rests on the fitted dose curve; in most records, active means well fitted curve in the direction sought with a large enough effect; inconclusive means small, poorly fitted or top-dose-only effect, or another doubt; inactive means no such curve, though single readings can be large; an effect the other way counts as inactive or inconclusive. Potency means the concentration at half of the fitted maximal effect.

SMILES	POLK inh	Pol eta inh	FEN1 inhibitor	WRN helicase inh-1	Pol beta inh	Pol iota inh	WRN helicase inh-2	TO DNA binding	BLM helicase inh
N#Cc1cccc(-c2nc(NCCN3CCOCC3)c3ccccc3n2)c1	1.2%[60.1 µM]	.	.	.	.	.	.	.	.
CC(C)(C)N(Cc1ccc2c(c1)OCO2)C(=O)/C=C\S(=O)c1ccccc1 (stereo not drawn)	-5.3%	-10.8%	-11.0%	?	.	-9.0%	12.1µM*	-12.5%	24.1µM*
COc1ccc2[nH]c(C)c(C(=O)CN(C)CC(OC)OC)c2c1	-4.5%	.	9.5%	.	.	9.3%	.	.	.
CCN1CCN(C(=O)c2nn(-c3ccc(OC)cc3)c(=O)c3c2c2ccccc2n3C)CC1	-7.6%	-5.5%	-14.8%	1.5%	15.1%	-1.3%	.	.	.
Oc1ccc(Br)cc1C1C=C(c2ccc3c(c2)OCO3)NC(c2c(F)cccc2Cl)N1 (stereo not drawn)	-9.6%	.	?	.	.	?	.	.	.
COC(=O)c1cc2c([nH]c1=O)CC(c1ccccc1)CC2=O (stereo not drawn)	5.7%	.	-15.3%	.	.	10.2%	.	.	.
COc1ccc(-c2nc(N3CCN(S(=O)(=O)c4ccc(F)cc4)CC3)c3ccccc3n2)cc1	8.1%	.	-11.5%	.	.	-2.1%	.	.	.
CC1CCCN(Cc2c(O)ccc3c2O/C(=C\c2ccco2)C3=O)C1 (stereo not drawn)	35.5µM*	44.7µM*	?	35.5µM*	12.6µM*	1.58µM*	-9.0%	330.8%	-26.8%
CCC[n+]1c2ccccc2cc2ccccc21	-1.0%	-7.6%	?	?	-16.7%	?	3.04µM*	1.71µM*	7.64µM*
Cc1nnc(-c2cccc(Br)c2)c2cn(-c3cccc(Br)c3)nc12	-15.3%	?	?	25.1µM*	-6.6%	1.7%	?	16.6%	9.61µM*
COC(=O)c1ccc(CCc2cc(O)c(Br)cc2O)cc1	-11.5%	-22.4%	8.0%	25.1µM*	.	-12.0%	-27.4%	-10.9%	?
CCN(CC)c1ccc(-c2nnc(SCC(=O)NCc3ccco3)n2C)cc1	4.7%	.	-1.2%	.	.	-2.9%	.	.	.
COC(=O)C(CC(=O)c1ccc(Br)cc1)n1ccnc1 (stereo not drawn)	-0.8%	.	?	.	-0.7%	1.2%	-15.4%	-11.3%	?
CC(=O)ON(C(C)=O)c1ccc(/C=C2\C=Cc3ccccc32)cc1	-2.5%	.	4.2%	.	.	-0.7%	.	.	.
C=C(C)C1CCC(C)C(OC(C)=O)C1 (stereo not drawn)	-6.8%[60.1 µM]	.	.	.	.	.	.	.	.
CN(Cc1ccccc1C#N)S(=O)(=O)c1cccs1	5.9%	-10.4%	-2.8%	-0.4%	1.9%	29.7%	.	.	.
CC[C@H](C)[C@H](NC(=O)[C@H](Cc1ccc(O)cc1)NC(=O)[C@H](CCCNC(=N)N)NC(=O)[C@H](CCCNC(=N)N)NC(=O)[C@H](CC(C)C)NC(=O)[C@H](CC(=O)O)NC(=O)[C@H](C)NC(=O)[C@H](C)NC(=O)[C@H](Cc1ccc(O)cc1)NC(=O)[C@H](CCC(N)=O)NC(=O)[C@H](C)NC(=O)[C@H](CCSC)NC(=O)[C@H](CCC(N)=O)NC(=O)[C@H](CCC(=O)O)NC(=O)[C@@H]1CCCN1C(=O)[C@@H](NC(=O)[C@H](C)NC(=O)[C@H](CC(N)=O)NC(=O)[C@H](CC(=O)O)NC(=O)CNC(=O)[C@@H]1CCCN1C(=O)[C@H](Cc1ccc(O)cc1)NC(=O)[C@@H](NC(=O)[C@@H]1CCCN1C(=O)[C@H](CCC(=O)O)NC(=O)[C@H](CC(C)C)NC(=O)[C@@H]1CCCN1C(=O)[C@H](C)N)C(C)C)[C@@H](C)O)C(=O)N[C@@H](CC(N)=O)C(=O)N[C@@H](CCSC)C(=O)N[C@@H](CC(C)C)C(=O)N[C@H](C(=O)N[C@@H](CCCNC(=N)N)C(=O)N1CCC[C@H]1C(=O)N[C@@H](CCCNC(=N)N)C(=O)N[C@@H](Cc1ccc(O)cc1)C(N)=O)[C@@H](C)O	18.2%[60.1 µM]	.	.	.	.	.	.	.	.
C[C@@H](/C=C/c1ccc2ccccc2c1)C1COC(=O)C[C@H]1O (stereo partly drawn)	-11.2%	.	5.6%	.	.	-21.5%	.	.	.
N=C1S/C(=C\c2ccco2)C(=O)N1c1ccc2c(c1)OCO2	?	35.5µM*	-14.2%	?	20µM*	325.3%	?	-30.0%	19.2µM*
CCOc1cc(C2Nc3ccccc3C(=O)N2Cc2ccco2)ccc1O (stereo not drawn)	-1.3%	.	-5.3%	.	.	-1.1%	.	.	.
C#CCOc1ccc(/C=C2/C(=O)ON=C2C)cc1Br	1.6%	-29.5%	-1.9%	?	?	54.0%	-19.9%	-6.9%	?
Cc1cc(Cl)c(OCCOCCN2CCCCC2)c(Br)c1	-5.7%	2.3%	-0.9%	?	4.9%	144.4%	-2.3%	-1.6%	-14.6%
Cc1nn(C)c(C)c1N1C(=O)c2cccc3c(N)ccc(c23)C1=O	-20.6%	-17.4%	1.6%	?	-8.5%	-2.7%	.	.	.
O=C(NCCCN1CCOCC1)c1sc2cc([N+](=O)[O-])ccc2c1Cl	-0.5%	-13.7%	?	28.2µM*	88.8%	59.5%	-11.6%	-14.8%	?
CC(C)CCC[C@@H](C)[C@@H]1CC[C@H]2C3=CC=C4CC(O)CC[C@]4(C)[C@H]3CC[C@@]21C (stereo partly drawn)	-18.9%[60.1 µM]	.	.	.	.	.	.	.	.
SMILES	POLK inh	Pol eta inh	FEN1 inhibitor	WRN helicase inh-1	Pol beta inh	Pol iota inh	WRN helicase inh-2	TO DNA binding	BLM helicase inh
CN1CCN(C(=S)C(=O)Nc2ccc(Br)cc2)CC1	-0.4%	-12.1%	?	44.7µM*	-5.3%	71.0%	3.2%	-3.8%	-25.2%
N#Cc1c(NC(=O)c2ccccc2)sc2c1CCCCC2	-18.1%	-7.5%	-1.5%	-6.3%	10.2%	8.0%	.	.	.
O=C(Nc1ccc(O)cc1)c1ccc2c(c1)C(=O)N(N1C(=O)c3ccccc3C1=O)C2=O	-13.6%	1.6%	-15.0%	-13.0%	?	-20.2%	.	.	.
CC1=C(C(=O)Nc2ccc(CC(=O)NCc3ccccc3C)cc2)SCCO1	-2.1%	-14.6%	15.8%	-5.5%	5.4%	20.4%	.	.	.
NC(=O)COC(=O)c1ccccc1OCC(=O)Nc1ccc(Br)cc1	7.6%	.	0.5%	.	.	-26.7%	.	.	.
CNc1c(Cl)cc(C=O)cc1Cl	-17.9%	.	-1.5%	.	.	-4.7%	.	.	.
COc1ccc[n+](CC(=O)c2ccc(F)cc2)c1	-8.4%	.	0.4%	.	.	11.0%	.	.	.
O=[N+]([O-])c1ccc2nc(-c3ccc(Cl)cc3)[nH]c2c1	-21.9%	?	?	-15.7%	-6.4%	-13.1%	.	.	.
O=C(Cc1ccc(OCCCCc2ccccc2)cc1)NO	-25.2%	.	?	.	.	21.3%	.	.	.
Cc1nnc(Sc2cc(NCCCO)c([N+](=O)[O-])c3nonc23)s1	-19.5%	79.4µM*	44.7µM*	22.4µM*	-17.3%	12.6µM*	?	-12.7%	?
CC(C)(C)C(=O)Oc1ccc(S(=O)(=O)Nc2ccccc2C(=O)NCC(=O)O)cc1	1.2%[19.4 µM]	.	.	.	.	.	.	.	.
